Reference: PubChem BioAssay (EPA / NIEHS)
The source made the active and inactive calls. Rule for the calls: active = hit-call score of the fitted dose curve at least 0.9, where 1 is the maximum; inactive = score below 0.9.

Key:
[1] = read-out: Tissue Factor, F3 (gene 2152); experiment: BSK_CASM3C_TissueFactor: BioMAP Diversity Plus: CASM3C Assay for Tissue Factor Biomarker Activity (AID 2283052); conditions: primary human coronary artery smooth muscle cells; actives raise or lower the signal;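 note: cell surface tissue factor protein level read by ELISA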
[2] = read-out: Interferon-gamma inducible Protein 10 (IP10), CXCL10 (gene 3627); experiment: BSK_hDFCGF_IP10: BioMAP Diversity Plus: hDFCGF Assay for Interferon-gamma inducible Protein 10 (IP10) Biomarker Activity (AID 2283053); conditions: primary human foreskin fibroblasts; actives raise or lower the signal
Method in brief: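 Cells: human dermal foreskin fibroblasts. Exposure: 24 h post-dosing. Detection: IP-10 ELISA, with values expressed against DMSO controls and fitted in both directions.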

[3] = read-out: Urokinase-type plasminogen activator receptor (uPAR), PLAUR (gene 5329); experiment: BSK_CASM3C_uPAR: BioMAP Diversity Plus: CASM3C Assay for Urokinase-type plasminogen activator receptor (uPAR) Biomarker Activity (AID 2283054); conditions: primary human coronary artery smooth muscle cells; actives raise or lower the signal;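 note: cell-surface uPAR protein level quantified by ELISA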
[4] = read-out: Vascular cell adhesion molecule 1 (VCAM1), VCAM1 (gene 7412); experiment: BSK_CASM3C_VCAM1: BioMAP Diversity Plus: CASM3C Assay for Vascular cell adhesion molecule 1 (VCAM1) Biomarker Activity (AID 2283055); conditions: primary human coronary artery smooth muscle cells; actives raise or lower the signal;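 note: VCAM-1 protein level quantified by ELISA on the cells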
[5] = read-out: Collagen III, COL3A1 (gene 1281); experiment: BSK_hDFCGF_CollagenIII: BioMAP Diversity Plus: hDFCGF Assay for Collagen III Biomarker Activity (AID 2283056); conditions: primary human foreskin fibroblasts; actives raise or lower the signal
Method in brief: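 ELISA readout of Collagen III in human dermal (foreskin) fibroblasts, taken 24 h post-treatment. Gain or loss relative to DMSO vehicle fitted in both directions.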

[6] = read-out: Epidermal growth factor receptor (EGFR), EGFR (gene 1956); experiment: BSK_hDFCGF_EGFR: BioMAP Diversity Plus: hDFCGF Assay for Epidermal growth factor receptor (EGFR) Biomarker Activity (AID 2283057); conditions: primary human foreskin fibroblasts; actives raise or lower the signal
Method in brief: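 Dosing human primary skin fibroblasts, then measuring surface EGFR by ELISA at 24 h, gives the endpoint; gains and losses relative to DMSO were fitted in both directions.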

[7] = read-out: Interleukin-8 (IL8), CXCL8 (gene 3576); experiment: BSK_hDFCGF_IL8: BioMAP Diversity Plus: hDFCGF Assay for Interleukin-8 (IL8) Biomarker Activity (AID 2283058); conditions: primary human foreskin fibroblasts; actives raise or lower the signal
Method in brief: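 IL-8 levels read by ELISA at 24 hours after dosing human skin fibroblast cultures. Parallel SRB staining assessed overt cytotoxicity, and gain or loss of signal was fitted against DMSO control.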

[8] = read-out: Macrophage colony-stimulating factor (MCSF), CSF1 (gene 1435); experiment: BSK_hDFCGF_MCSF: BioMAP Diversity Plus: hDFCGF Assay for Macrophage colony-stimulating factor (MCSF) Biomarker Activity (AID 2283060); conditions: primary human foreskin fibroblasts; actives raise or lower the signal
Method in brief: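 M-CSF levels read by ELISA at 24 h post-dosing in human skin fibroblasts. Parallel cultures stained with SRB assessed cytotoxicity at the same time point; response fitted in both directions against the DMSO baseline.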

[9] = BSK_hDFCGF_SRB: Viability Assessment in the BioMAP Diversity Plus: hDFCGF Assay (AID 2283061); conditions: primary human foreskin fibroblasts;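 note: cells exposed to compound for 24 h before the read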
Method in brief: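 Viability was read as total protein: after 10% TCA fixation, wells were stained with 0.1% sulforhodamine B and read at 560 nm. Primary human foreskin fibroblasts were dosed for 24 h, with bidirectional fitting versus DMSO.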

[10] = read-out: TIMP metallopeptidase inhibitor 1 (TIMP1), TIMP1 (gene 7076); experiment: BSK_hDFCGF_TIMP1: BioMAP Diversity Plus: hDFCGF Assay for TIMP metallopeptidase inhibitor 1 (TIMP1) Biomarker Activity (AID 2283062); conditions: primary human foreskin fibroblasts; actives raise or lower the signal
Method in brief: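 TIMP-1 measured by ELISA 24 h after chemical dosing of primary human skin fibroblasts, with gain or loss fitted relative to DMSO. Parallel SRB staining (560 nm) monitored overt cytotoxicity.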

[11] = read-out: Monokine induced gamma interferon (MIG), CXCL9 (gene 4283); experiment: BSK_hDFCGF_MIG: BioMAP Diversity Plus: hDFCGF Assay for Monokine induced gamma interferon (MIG) Biomarker Activity (AID 2283063); conditions: primary human foreskin fibroblasts; actives raise or lower the signal
Method in brief: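 Human primary foreskin fibroblasts in the hDFCGF system, exposed to test chemical for 24 h; MIG measured by ELISA. Bidirectional curve fitting against DMSO negative control as activity baseline.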

[12] = read-out: Matrix Metallopeptidase 1 (MMP1), MMP1 (gene 4312); experiment: BSK_hDFCGF_MMP1: BioMAP Diversity Plus: hDFCGF Assay for Matrix Metallopeptidase 1 (MMP1) Biomarker Activity (AID 2283064); conditions: primary human foreskin fibroblasts; actives raise or lower the signal
Method in brief: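 MMP1 levels quantified by ELISA 24 h after dosing human dermal fibroblast cultures, with parallel SRB total-protein staining for overt cytotoxicity. Data fitted in both directions against DMSO baseline.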

[13] = read-out: Plasminogen activator inhibitor-1 (PAI1), SERPINE1 (gene 5054); experiment: BSK_hDFCGF_PAI1: BioMAP Diversity Plus: hDFCGF Assay for Plasminogen activator inhibitor-1 (PAI1) Biomarker Activity (AID 2283066); conditions: primary human foreskin fibroblasts; actives raise or lower the signal
Method in brief: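 Fibroblasts from human foreskin were treated with test chemical. After 24 h, PAI-1 was measured by ELISA. Activity was fitted in both directions relative to DMSO.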

[14] = read-out: Interferon-gamma inducible Protein 10 (IP10), CXCL10 (gene 3627); experiment: BSK_KF3CT_IP10: BioMAP Diversity Plus: KF3CT Assay for Interferon-gamma inducible Protein 10 (IP10) Biomarker Activity (AID 2283068); conditions: primary human keratinocytes with fibroblasts; actives raise or lower the signal
Method in brief: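 KF3CT co-culture (keratinocytes + foreskin fibroblasts), 24 h compound, IP-10 by ELISA; bidirectional fit vs DMSO baseline.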

[15] = read-out: Interleukin-1 alpha (IL1a), IL1A (gene 3552); experiment: BSK_KF3CT_IL1a: BioMAP Diversity Plus: KF3CT Assay for Interleukin-1 alpha (IL1a) Biomarker Activity (AID 2283070); conditions: primary human keratinocytes with fibroblasts; actives raise or lower the signal
Method in brief: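 IL-1a was detected by ELISA 24 h after chemical treatment of a co-culture of human skin keratinocytes and foreskin fibroblasts. Gain or loss of signal was fitted against the DMSO baseline.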

[16] = read-out: TIMP metallopeptidase inhibitor 2 (TIMP2), TIMP2 (gene 7077); experiment: BSK_KF3CT_TIMP2: BioMAP Diversity Plus: KF3CT Assay for TIMP metallopeptidase inhibitor 2 (TIMP2) Biomarker Activity (AID 2283071); conditions: primary human keratinocytes with fibroblasts; actives raise or lower the signal
Method in brief: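 Chemicals were dosed onto human skin primary co-cultures of keratinocytes and foreskin fibroblasts, and TIMP-2 was measured by ELISA after 24 hours. Activity in either direction was fitted relative to DMSO.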

[17] = read-out: Intercellular Adhesion Molecule 1 (ICAM1), ICAM1 (gene 3383); experiment: BSK_KF3CT_ICAM1: BioMAP Diversity Plus: KF3CT Assay for Intercellular Adhesion Molecule 1 (ICAM1) Biomarker Activity (AID 2283067); conditions: primary human keratinocytes with fibroblasts; actives raise or lower the signal
Method in brief: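 Cell-surface ICAM-1 was measured by ELISA 24 h after dosing primary human skin keratinocytes co-cultured with fibroblasts. Parallel SRB staining tracked overt cytotoxicity. Gain or loss of signal was fitted relative to DMSO.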

[18] = read-out: Vascular cell adhesion molecule 1 (VCAM1), VCAM1 (gene 7412); experiment: BSK_hDFCGF_VCAM1: BioMAP Diversity Plus: hDFCGF Assay for Vascular cell adhesion molecule 1 (VCAM1) Biomarker Activity (AID 2283065); conditions: primary human foreskin fibroblasts; actives raise or lower the signal
Method in brief: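 ELISA readout of VCAM-1 on human dermal fibroblast primary cultures, 24 h after chemical exposure. Gain or loss of signal fitted in both directions against DMSO baseline.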

[19] = BSK_KF3CT_SRB: Viability Assessment in the BioMAP Diversity Plus: KF3CT Assay (AID 2283069); conditions: primary human keratinocytes with fibroblasts;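 note: total protein by sulforhodamine B staining as a cytotoxicity measure; read 24 h after compound addition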
Method in brief: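 Cytotoxicity was gauged by SRB staining (0.1% SRB, 10% TCA fixation, 560 nm) of parallel cultures at 24 h. The cells were primary human skin keratinocytes co-cultured with fibroblasts, and activity was fitted in both directions against DMSO.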

Measured: AC50

O=[N+]([O-])c1ccc(Nc2ccccc2)cc1
not listed: [17] | [18] | [19]
inactive: all other assays above

CCOP(=O)(OCC)SCCSCC
not listed: [16] | [17] | [18] | [19]
inactive: all other assays above

CCC(C)(C#N)N=NC(C)(C#N)CC (centres undefined)
active: [13] 0.016 µM
not listed: [18] | [19]
inactive: all other assays above

Clc1cccc(Cl)c1Cl
not listed: [16] | [17] | [19]
inactive: all other assays above

Cc1cc(Cl)ccc1N
not listed: [16] | [17] | [18]
inactive: all other assays above

CCCCCCCCCCCCc1cccc(S(=O)(=O)O)c1
inactive: [1] | [3] | [4]
active: [2] 12.7 µM | [5] 16.2 µM | [6] 11.8 µM | [8] 12.5 µM | [9] 18.1 µM | [10] 30.1 µM | [11] 27.6 µM | [12] 28.3 µM | [13] 9.68 µM | [17] 28.4 µM | [14] 16.5 µM | [15] 33.3 µM

Nc1ccc(N)cc1
not listed: [17]
inactive: all other assays above

CCOC(=O)CC(=O)CCl
active: [1] 14 µM | [4] 20 µM | [8] 20 µM | [11] 20 µM | [15] 6.58 µM
not listed: [17] | [18]
inactive: all other assays above

Cc1cc(C)cc(C)c1
not listed: [17] | [19]
inactive: all other assays above

OCCCCO
not listed: [16] | [18]
inactive: all other assays above

CCN(CC)C(=O)C(Cl)=C(C)OP(=O)(OC)OC
not listed: [17]
inactive: all other assays above

CCCCOC(=O)COC(=O)c1ccccc1C(=O)OCCCC
not listed: [17] | [18] | [19]
inactive: all other assays above

O=C(CCl)NCO
not listed: [9] | [16] | [18]
inactive: all other assays above

CCCCCCCCCCCCN(C)C
not listed: [16] | [17] | [18] | [19]
inactive: all other assays above
